# Screens (PubChem BioAssay)
# PfHsp90 yeast 2 = growth inhibition of yeast expressing Plasmodium Hsp90; S. cerevisiae expressing PfHsp90, BacTiter-Glo ATP, 48 h; yeast lacking PDR1 and PDR3 efflux regulators; inhibition, % at 9.4 µM; 310,000 tested, 0.32% active; AID 504621;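 active means every replicate shows inhibition above about 80%, whatever the replicate mean, limit read from the data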;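 further: 0% = DMSO neutral controls and 100% = 20 µM radicicol positive controls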
# tim10-1 inh = growth inhibitors of tim10-1 mutant yeast. S. cerevisiae tim10-1 ts strain growth, BacTiter-Glo, 24 h. inhibition, % at 20 µM. 330,000 tested, 2.2% active. AID 463190;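 active means inhibition of at least 40%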;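 further: mutant grown at 25 °C; 0% = DMSO wells with yeast and 100% = wells holding no yeast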
# TIM10 inh = growth inhibitors of TIM10 yeast strain; S. cerevisiae TIM10 strain growth, BacTiter-Glo luminescence, 24 h; AID 463195; 330,000 tested, 1.4% active; inhibition, % at 10 µM;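 active means inhibition of 40% or more at the single tested concentration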;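 further: wild-type TIM10 isogenic control strain grown at permissive 25 °C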
# SKKanGAS inh = inhibitors of SKKanGAS S. pyogenes growth in kanamycin (SK-promoter or general growth effect); BacTiter-Glo, 6 h; inhibition, % at 7.5 µM; 300,000 tested, 1.3% active;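 active means mean replicate score, as percent of positive control median, at least 50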;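 further: strain carries kanamycin resistance gene driven by streptokinase promoter and grows in 40 µg/ml kanamycin; loss of luminescence reflects streptokinase promoter inhibition or plain growth inhibition; 0% = median of DMSO wells and 100% = positive control at its reference dose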
# tim23-1 inh = tim23-1 yeast growth inhibition; S. cerevisiae tim23-1 growth, BacTiter-Glo luminescence, 24 h; inhibition, % at 20 µM; 330,000 tested, 1.3% active;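 active means growth inhibition of the mutant yeast at or above 50%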;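 further: temperature-sensitive mutant grown at 25 °C; plate controls were DMSO-treated mutant yeast for no effect and medium wells lacking yeast for full effect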
# ATG4B inhibitor = inhibitors of human ATG4B cysteine protease | ATG4B cleavage of LC3-PLA2, NBD-HPC fluorescence, 1 h | inhibition, % at 8.33 µM | 340,000 tested, 0.51% active | AID 504462; in the data active means inhibition above about 40%
# Target sequence (Q9Y4P1 whole entry, looked up): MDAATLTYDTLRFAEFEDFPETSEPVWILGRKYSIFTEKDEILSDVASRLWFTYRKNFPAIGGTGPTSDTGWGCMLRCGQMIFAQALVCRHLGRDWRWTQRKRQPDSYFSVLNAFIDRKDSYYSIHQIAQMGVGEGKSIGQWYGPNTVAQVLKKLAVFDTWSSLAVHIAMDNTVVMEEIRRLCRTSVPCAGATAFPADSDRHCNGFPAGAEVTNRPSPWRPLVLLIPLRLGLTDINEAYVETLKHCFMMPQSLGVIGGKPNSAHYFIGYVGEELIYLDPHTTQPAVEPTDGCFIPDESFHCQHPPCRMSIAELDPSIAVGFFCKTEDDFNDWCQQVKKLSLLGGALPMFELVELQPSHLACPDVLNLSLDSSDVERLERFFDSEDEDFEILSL
# tim10-1 conf = tim10-1 yeast growth inhibition, confirmed; shares compounds with tim10-1 inh; AID 463213; inhibition, % at 20 µM; 7,400 tested, 56% active; S. cerevisiae tim10-1 ts strain growth, BacTiter-Glo, 24 h;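 active means inhibition of yeast growth at or above a set limit in either of two repeat tests at 20 µM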;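 further: tim10-1 mutant grown at permissive 25 °C to find synthetic lethal compounds; 0% = DMSO yeast wells and 100% = medium wells without yeast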
# * hit, by the source's call; . = no result given. Only some compounds are listed: those with a hit (about 4.7% of all), similar ones and a draw of the others.
SMILES,PfHsp90 yeast 2,tim10-1 inh,TIM10 inh,SKKanGAS inh,tim23-1 inh,ATG4B inhibitor,tim10-1 conf
Cc1ccc2c(c1)C(=O)C(=O)N2CC(=O)OC(C)C,15,19,6,-2,15,-6,.
CCCC(=O)Nc1nc2ccc(OCC)cc2s1,-4,42*,20,-8,45,-7,21
Cc1ccc(-n2[nH]c(C)c(/C=N/Nc3ccc([N+](=O)[O-])cc3[N+](=O)[O-])c2=O)cc1,34,49*,24,24,34,14,35*
N#Cc1ccccc1OCC(=O)Nc1ccc(N2CCOCC2)cc1N1CCOCC1,10,-22,11,.,12,-6,.
COc1cc(/C=C/C(=O)CC(=O)/C=C/c2ccc(O)c(OC)c2)ccc1O,-3,40,29,7,42,49*,39*
COc1cccc(-n2nc(C(=O)Nc3ccc4c(c3)OCO4)c3ccccc3c2=O)c1,10,20,13,6,13,-13,.
C=C(C)CSc1nnc([C@H](CCSC)NC(=O)OC(C)(C)C)o1,-2,20,8,-4,22,-10,.
O=C(NCCNC(=O)c1ccccc1Br)c1ccccc1Br,-17,-4,-10,-1,-14,1,.
O=C(O)c1ccc(-n2nc(C(F)(F)F)c3c2-c2ccoc2CC3)cc1,.,16,3,-2,14,26,.
CCOc1ccc(C(OC(=O)c2ccco2)C(=O)NCc2ccc(C)cc2)cc1 (stereo not given),-46,43*,-9,-6,23,-12,12
C/C(N)=C(/C#N)C(=O)CSc1cc(C)c2cc(C)cc(C)c2n1,.,22,23,4,14,-2,.
C=CCN(c1ccccc1)S(=O)(=O)c1cccc(C(=O)Oc2ccc3c(C)cc(=O)oc3c2)c1,-17,31,20,12,25,-1,.
O=C(NCc1ccco1)Nc1ccc2nsnc2c1,5,2,3,1,-2,-7,.
O=C(/C=C/c1ccccc1)NNC(=O)C1CC1,13,6,0,-1,1,-3,.
CC(=O)NC(c1ccco1)c1ccc2cccnc2c1O (stereo not given),4,30,-11,40,17,-3,.
CCCCNC(=S)Nc1ccc(C(F)(F)F)cc1,-13,54*,21,9,47,10,31*
O=C(NCCCN1CCOCC1)C1COc2ccccc2O1 (stereo not given),.,-3,6,3,-9,-1,.
CSC1=N/C(=C\c2ccc(F)cc2)C(=O)S1,27,15,8,-1,39,3,.
CC(=O)c1cccc(CN2CCN(Cc3ccc(C)cc3)C(CCO)C2)c1 (stereo not given),.,0,-5,-4,7,-14,.
CC(Sc1nc2ccccc2c(=O)n1C)C(=O)Nc1ccc2c(c1)OCCO2 (stereo not given),18,5,7,.,8,1,.
CC(=O)n1cc([C@@H]2C=C(C(=O)N3CCOCC3)O[C@H](OCCCCO)C2)c2ccccc21,-3,-2,15,-4,2,-9,.
CN1CCN(C2=Cc3ccccc3Sc3cc(F)c(Cl)cc32)CC1,3,15,26,42,-11,0,.
O=P(OC1CCCCC1)(OC1CCCCC1)C(O)c1c(Cl)cccc1Cl (stereo not given),-65,43*,34,8,43,4,23
Cn1c(=O)c(C(=O)c2ccccc2)nc2ccccc21,.,5,-1,-4,10,0,.
CC(C)c1ccc2oc(-c3cc(N)ccc3O)nc2c1,-107,52*,4,-3,49,9,33*
SMILES,PfHsp90 yeast 2,tim10-1 inh,TIM10 inh,SKKanGAS inh,tim23-1 inh,ATG4B inhibitor,tim10-1 conf
CCc1ccc(CNC(=O)c2ccc(NC(=O)C3=CSCCO3)cc2)cc1,-29,44*,8,6,29,8,14
O=c1oc(-c2ccccc2)nc2c1cnn2-c1ccccc1,5,28,39,-11,39,-3,.
CC1CCC/C(=N\NC(=S)NCc2ccccc2)C1 (stereo not given),3,41*,28,1,35,-8,32*
O=C(CSCc1cccc(F)c1)N1CCN(c2ccccc2)CC1,-4,43*,11,-3,23,9,15
CCCCNC(=O)N1CCN(C/C=C/c2ccccc2)CC1,11,3,-8,-6,-9,-1,.
CC1CCN(c2nc(Cl)nc(Nc3ccc([N+](=O)[O-])cc3)n2)CC1,98*,46*,22,2,40,-4,27
Cc1nn(C(C)(C)C)c(OC(=O)c2ccc3c(c2)OCO3)c1S(=O)(=O)c1ccccc1,2,46*,31,-2,43,-3,35*
COc1cc(OC)cc(C(=O)NC(=S)NNC(=O)Cc2cccs2)c1,-12,40*,15,70*,-39,-8,11
CCOCCOC(=O)C(C)Oc1ccc(Oc2ncc(Cl)cc2Cl)cc1 (stereo not given),-4,25,24,-18,20,11,.
COc1ccc(OC)c(-c2nc(CN3CCN(C(=O)c4ccco4)CC3)c(C)o2)c1,20,18,11,4,20,-11,.
CCc1cc2ccc(C)cc2nc1SCC(=O)N1CCN(C(=O)c2ccco2)CC1,-11,42*,5,-7,38,-8,13
CCCN(CC(=O)Nc1ccccc1OC)C(=O)c1ccc2[nH]c3c(c2c1)CC(C)CC3 (stereo not given),-18,41*,23,.,43,3,30
COCCNc1ncnc2c1cnn2Cc1ccc(Cl)cc1,21,10,11,-5,16,0,.
COc1ccccc1N1CCN(CC(=O)Nc2ccc(Cl)c(C(F)(F)F)c2)CC1,-1,42*,27,4,40,-16,29*
COc1ccc(NC(=O)C2CCCCN2S(=O)(=O)c2ccc(F)cc2)c(OC)c1 (stereo not given),3,44*,34,0,31,-5,29
CCOC(=O)c1c(CSc2ccc(C)cc2)n(C)c2cc(Br)c(O)c(CN(C)C)c12,-13,41*,37,16,36,-1,44*
COc1cc2c(cc1Cl)/C(=C\CCN(C)C)c1ccccc1S2,13,40*,17,5,17,19,30
CCc1nc2ccc(C(=O)NCCc3ccc(OC)cc3)cc2nc1CC,-37,40*,1,-6,36,-11,11
Cc1nn(-c2ccccc2)c(C)c1/C=N/NC(=O)c1cc(C2CC2)[nH]n1,-7,2,-4,3,16,4,.
COc1ccc(-c2cc(-c3ccccc3)c(C#N)c(SCC(=O)Nc3ncc(C)s3)n2)cc1,-19,42*,10,14,21,4,19
CC(C)(C)C(=O)Nc1ccccc1C(=O)Nc1cc(Cl)ccc1Cl,-37,43*,39,2,41,-1,36*
